This is a sample that favours compounds with a hit; in the whole collection about 7.7% have one here.
NOMO-1 viab = STK33 inhibitor candidate reducing NOMO-1 cell viability | inhibition, % (no concentration beside the values) | AID 2330 | NOMO-1 AML viability, CellTiter-Glo luminescence, 72 h | 37,000 compounds, 7.5% hits; in the data active means inhibition above about 80%; inconclusive means no clear call, values can overlap the other calls
PD-1 reversal = activators reversing PD-1 mediated T-cell inhibition | primary human CD4 T cells, PD-L1 beads, CellTiter-Glo 96 h | activation, % (concentration not given with the values) | 29,000 tested, under 10 active | AID 2316; call rule not given here;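 further: 0% = median vehicle wells and 100% = positive control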
Hedgehog inh = blocks Sonic Hedgehog signaling; Shh-LIGHT2 Gli-luciferase reporter, 30 h; inhibition, % (concentration not given with the values); 22,000 compounds, 2.1% hits;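 active means mean inhibition across valid replicates above about 65%, limit read from the data; inconclusive means mean under the limit, yet half or more replicates past it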;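 further: pathway switched on by Shh-conditioned medium diluted 1 in 25 in low serum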
Numbers without * were called inactive; ? = inconclusive; . = no result given.

SMILES	NOMO-1 viab	PD-1 reversal	Hedgehog inh
C[C@@H]1CCCCO[C@@H](CN(C)C(=O)Nc2cccc3ccccc23)[C@@H](C)CN([C@H](C)CO)C(=O)c2cc(NS(=O)(=O)c3ccc(F)cc3)ccc2O1	50	.	-19
C[C@H](CO)N1C[C@H](C)[C@H](CN(C)Cc2ccc(C(=O)Nc3ccccc3N)cc2)Oc2ccc(NC(=O)CCN3CCOCC3)cc2CC1=O	138*	-4	.
CC(C)=CCc1c(O)c(CC=C(C)C)c2c(c1O)C(=O)CC(c1ccc(O)cc1O)O2 (configuration not stated)	116*	-2	-2
Cc1nn(CC(=O)Nc2ccc(O)cc2)c(C)c1[N+](=O)[O-]	-1	0	.
O=C(CSc1ncnc2sc3c(c12)CCCCC3)NCc1ccco1	131*	-2	.
COc1ccccc1-n1c(SCC(=O)c2ccc3c(c2)CCCC3)nc2ccccc2c1=O	29	2	.
CCn1c(SCC(=O)c2ccc(Cl)cc2Cl)nnc1-c1cccnc1	-4	.	.
CCc1c(C)sc(NC(=S)Nc2cc(OC)c(Cl)cc2OC)c1C(=O)OC	31	.	.
CN(CC(O)Cn1c2ccccc2c2ccccc21)S(C)(=O)=O (configuration not stated)	-19	.	.
Oc1ccc2oc3c(c2c1/C=N/N1CCCCC1)CCCC3	11	2	-44
NC(=O)CSCC(=O)Nc1ccc(Br)cc1	-8	2	.
COc1ccc(Cl)cc1NC(=O)CSc1nnc(-c2ccccc2)n1C	14	-1	.
COc1ccc(-c2nc3ccccc3s2)cc1NC(=O)COc1cc(C)ccc1C(C)C	22	.	.
O=C(CSC1CC(=O)N(c2ccccc2)C1=O)Nc1ccccc1F (configuration not stated)	26	.	.
CCNC(=O)c1c(NC(=O)c2ccccc2[N+](=O)[O-])sc2c1CCCC2	5	0	.
Cc1nnc(SCC(=O)Nc2ccc(Oc3ccccc3)cc2)s1	20	-1	.
CCn1c2ccccc2n2c(SCC(=O)Nc3ccc(C)cc3)nnc12	-4	2	.
Cc1ccc(S(=O)(=O)Nc2ccc3c(c2)CC(=O)N([C@@H](C)CO)C[C@@H](C)[C@@H](CN(C)CC2CC2)O3)cc1	8	.	-14
CC(=O)Oc1c(I)c(=O)n(C)c2ccccc12	121*	-12	23
C[C@H]1CN([C@@H](C)CO)C(=O)c2cccc(NS(=O)(=O)c3ccc(F)cc3)c2O[C@@H]1CN(C)Cc1ccc(-c2ccccc2)cc1	20	0	16
C[C@H](CO)N1C[C@H](C)[C@H](CN(C)Cc2ccc(C(=O)O)cc2)Oc2c(NS(=O)(=O)c3cccs3)cccc2C1=O	10	2	-35
COc1ccccc1NC(=O)/C=C\c1ccco1	107*	-19	68*
CCN(CC(=O)Nc1cccc([N+](=O)[O-])c1)S(=O)(=O)c1ccc(F)cc1	-15	0	.
C/C(C=Nc1c(C)n(C)n(-c2ccccc2)c1=O)=C/c1ccccc1	4	4	-16
Cc1noc(C)c1S(=O)(=O)Nc1ccc2c(c1)CC(=O)N([C@@H](C)CO)C[C@H](C)[C@@H](CN(C)C(=O)Nc1ccc(C(F)(F)F)cc1)O2	13	.	?
O=C(Nc1cccc2ccccc12)C12CC3CC(CC(C3)C1)C2	24	0	-42
NCCCN(Cc1ccco1)C1CCCC1	106*	-4	.
CC(Oc1ccc(F)cc1)C(=O)Nc1sc2c(c1C(N)=O)CCCC2 (configuration not stated)	89*	-9	.
COc1ccc(C(=O)CC2(O)C(=O)N(Cc3ccc(C)cc3)c3ccc(Cl)cc32)cc1[N+](=O)[O-] (configuration not stated)	124*	-13	.
